# ± gives the standard deviation of the averaged measurements.
# Key:
# Assay in all cases: promoter activity interaction Z-score (Lux/OD deviation from empty-vector control); higher = stronger promoter induction by the compound
# [1] = tested on: E. coli BW25113 acrABp lux reporter
# How it was run: (§1)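 Four 1:2 dilutions of each compound were tested in biological duplicates on E. coli BW25113 carrying low-copy luxCDABE promoter reporters, either wild type or deleted for one of three genes. Cultures of 40 µl LB Lennox in 384-well plates were kept at 37°C and read for OD600 and luminescence every 30 min for 12 h. Integration windows were 0–8 h for wild type and 1–9 h for deletion strains, and wells under 10% of the median growth value were discarded. The score is a Z-transformed residual of growth-normalised luminescence relative to a control fit.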
# [2] = tested on: E. coli BW25113 marRABp lux reporter
# How it was run: as §1
# [3] = tested on: E. coli BW25113 micFp lux reporter
# How it was run: as §1
# [4] = tested on: E. coli BW25113 ompFp lux reporter
# How it was run: as §1
# [5] = tested on: E. coli BW25113 robp lux reporter
# How it was run: as §1
# [6] = tested on: E. coli BW25113 soxSp lux reporter
# How it was run: as §1
# [7] = tested on: E. coli BW25113 tolCp lux reporter
# How it was run: as §1
# [8] = 40.6 µg/ml, genetic background: wild type
# [9] = 40.6 µg/ml, genetic background: ΔmarA
# [10] = 40.6 µg/ml, genetic background: Δrob
# [11] = 40.6 µg/ml, genetic background: ΔsoxS
# [12] = 81.1 µg/ml, genetic background: wild type
# [13] = 81.1 µg/ml, genetic background: ΔmarA
# [14] = 81.1 µg/ml, genetic background: Δrob
# [15] = 81.1 µg/ml, genetic background: ΔsoxS
# [16] = 162.2 µg/ml, genetic background: wild type
# [17] = 162.2 µg/ml, genetic background: ΔmarA
# [18] = 162.2 µg/ml, genetic background: Δrob
# [19] = 162.2 µg/ml, genetic background: ΔsoxS
# [20] = 324.4 µg/ml, genetic background: wild type
# [21] = 324.4 µg/ml, genetic background: ΔmarA
# [22] = 324.4 µg/ml, genetic background: Δrob
# [23] = 324.4 µg/ml, genetic background: ΔsoxS
structure (smiles),measurement,setting,value
C=C[C@H]1CN2CC[C@H]1C[C@H]2[C@H](O)c1ccnc2ccc(OC)cc12 [Quinine],promoter activity interaction Z-score,[1]; [8],-0.0276 ± 0.14
same,promoter activity interaction Z-score,[1]; [9],0.379 ± 1.7
same,promoter activity interaction Z-score,[1]; [10],-0.214 ± 0.025
same,promoter activity interaction Z-score,[1]; [11],-0.207 ± 0.36
same,promoter activity interaction Z-score,[1]; [12],-0.0617 ± 0.23
same,promoter activity interaction Z-score,[1]; [13],0.66 ± 0.57
same,promoter activity interaction Z-score,[1]; [14],-0.0693 ± 0.15
same,promoter activity interaction Z-score,[1]; [15],0.146 ± 0.074
same,promoter activity interaction Z-score,[1]; [16],-0.321 ± 0.19
same,promoter activity interaction Z-score,[1]; [17],-0.122 ± 1
same,promoter activity interaction Z-score,[1]; [18],0.00483 ± 0.12
same,promoter activity interaction Z-score,[1]; [19],-0.386 ± 0.088
same,promoter activity interaction Z-score,[1]; [20],-0.269 ± 0.44
same,promoter activity interaction Z-score,[1]; [21],-0.173 ± 0.094
same,promoter activity interaction Z-score,[1]; [22],0.046 ± 0.023
same,promoter activity interaction Z-score,[1]; [23],-0.181 ± 0.2
same,promoter activity interaction Z-score,[2]; [8],0.0904 ± 0.38
same,promoter activity interaction Z-score,[2]; [9],-0.307 ± 0.24
same,promoter activity interaction Z-score,[2]; [10],-0.00554 ± 0.082
same,promoter activity interaction Z-score,[2]; [11],-0.106 ± 0.073
same,promoter activity interaction Z-score,[2]; [12],-0.119 ± 0.029
same,promoter activity interaction Z-score,[2]; [13],0.197 ± 0.19
same,promoter activity interaction Z-score,[2]; [14],-0.0844 ± 0.1
same,promoter activity interaction Z-score,[2]; [15],0.0817 ± 0.18
same,promoter activity interaction Z-score,[2]; [16],-0.16 ± 0.05
same,promoter activity interaction Z-score,[2]; [17],0.254 ± 0.062
same,promoter activity interaction Z-score,[2]; [18],-0.151 ± 0.3
same,promoter activity interaction Z-score,[2]; [19],-0.0309 ± 0.098
same,promoter activity interaction Z-score,[2]; [20],1.1 ± 0.12
same,promoter activity interaction Z-score,[2]; [21],1.18 ± 0.12
same,promoter activity interaction Z-score,[2]; [22],-0.164 ± 0.17
same,promoter activity interaction Z-score,[2]; [23],0.579 ± 0.51
same,promoter activity interaction Z-score,[3]; [8],0.322 ± 0.35
same,promoter activity interaction Z-score,[3]; [9],0.0116 ± 0.1
same,promoter activity interaction Z-score,[3]; [10],-0.133 ± 0.038
same,promoter activity interaction Z-score,[3]; [11],-0.0747 ± 0.16
same,promoter activity interaction Z-score,[3]; [12],0.106 ± 0.04
same,promoter activity interaction Z-score,[3]; [13],0.118 ± 0.17
same,promoter activity interaction Z-score,[3]; [14],-0.0678 ± 0.18
same,promoter activity interaction Z-score,[3]; [15],0.253 ± 0.078
same,promoter activity interaction Z-score,[3]; [16],0.0719 ± 0.29
same,promoter activity interaction Z-score,[3]; [17],0.23 ± 0.0035
same,promoter activity interaction Z-score,[3]; [18],0.137 ± 0.068
same,promoter activity interaction Z-score,[3]; [19],0.356 ± 0.086
same,promoter activity interaction Z-score,[3]; [20],0.7474 ± 0.0019
same,promoter activity interaction Z-score,[3]; [21],0.582 ± 0.025
same,promoter activity interaction Z-score,[3]; [22],0.201 ± 0.17
same,promoter activity interaction Z-score,[3]; [23],1.13 ± 0.047
same,promoter activity interaction Z-score,[4]; [8],0.0547 ± 0.22
same,promoter activity interaction Z-score,[4]; [9],-0.33 ± 0.1
same,promoter activity interaction Z-score,[4]; [10],-0.566 ± 0.33
same,promoter activity interaction Z-score,[4]; [11],0.39 ± 0.047
same,promoter activity interaction Z-score,[4]; [12],-0.0322 ± 0.074
same,promoter activity interaction Z-score,[4]; [13],0.401 ± 0.48
same,promoter activity interaction Z-score,[4]; [14],0.0636 ± 0.022
same,promoter activity interaction Z-score,[4]; [15],0.369 ± 0.07
same,promoter activity interaction Z-score,[4]; [16],-0.435 ± 0.35
same,promoter activity interaction Z-score,[4]; [17],-0.0896 ± 0.32
same,promoter activity interaction Z-score,[4]; [18],0.318 ± 0.14
same,promoter activity interaction Z-score,[4]; [19],-0.194 ± 0.092
same,promoter activity interaction Z-score,[4]; [20],-0.15 ± 0.097
same,promoter activity interaction Z-score,[4]; [21],0.352 ± 0.51
same,promoter activity interaction Z-score,[4]; [22],-0.0516 ± 0.19
same,promoter activity interaction Z-score,[4]; [23],-0.0712 ± 0.12
same,promoter activity interaction Z-score,[5]; [8],0.233 ± 0.19
same,promoter activity interaction Z-score,[5]; [9],-0.32 ± 0.61
same,promoter activity interaction Z-score,[5]; [10],-0.0483 ± 0.15
same,promoter activity interaction Z-score,[5]; [11],0.121 ± 0.51
same,promoter activity interaction Z-score,[5]; [12],-0.103 ± 0.11
same,promoter activity interaction Z-score,[5]; [13],0.432 ± 0.065
same,promoter activity interaction Z-score,[5]; [14],0.674 ± 0.12
same,promoter activity interaction Z-score,[5]; [15],0.933 ± 0.31
same,promoter activity interaction Z-score,[5]; [16],-0.361 ± 0.36
same,promoter activity interaction Z-score,[5]; [17],0.246 ± 0.82
same,promoter activity interaction Z-score,[5]; [18],0.504 ± 0.18
same,promoter activity interaction Z-score,[5]; [19],0.352 ± 0.57
same,promoter activity interaction Z-score,[5]; [20],-0.236 ± 0.25
same,promoter activity interaction Z-score,[5]; [21],0.371 ± 0.84
same,promoter activity interaction Z-score,[5]; [22],0.206 ± 0.3
same,promoter activity interaction Z-score,[5]; [23],-0.277 ± 1.1
same,promoter activity interaction Z-score,[6]; [8],-0.2102 ± 0.00085
same,promoter activity interaction Z-score,[6]; [9],-0.278 ± 0.015
same,promoter activity interaction Z-score,[6]; [10],-0.273 ± 0.13
same,promoter activity interaction Z-score,[6]; [11],-0.121 ± 0.17
same,promoter activity interaction Z-score,[6]; [12],-0.286 ± 0.043
same,promoter activity interaction Z-score,[6]; [13],-0.134 ± 0.031
same,promoter activity interaction Z-score,[6]; [14],-0.188 ± 0.032
same,promoter activity interaction Z-score,[6]; [15],-0.041 ± 0.2
same,promoter activity interaction Z-score,[6]; [16],-0.297 ± 0.031
same,promoter activity interaction Z-score,[6]; [17],-0.177 ± 0.0058
same,promoter activity interaction Z-score,[6]; [18],0.0402 ± 0.16
same,promoter activity interaction Z-score,[6]; [19],-0.15 ± 0.37
same,promoter activity interaction Z-score,[6]; [20],-0.241 ± 0.021
same,promoter activity interaction Z-score,[6]; [21],-0.171 ± 0.066
same,promoter activity interaction Z-score,[6]; [22],-0.243 ± 0.11
same,promoter activity interaction Z-score,[6]; [23],-0.272 ± 0.35
same,promoter activity interaction Z-score,[7]; [8],-0.906 ± 1
same,promoter activity interaction Z-score,[7]; [9],-0.418 ± 0.34
same,promoter activity interaction Z-score,[7]; [10],0.214 ± 1.5
same,promoter activity interaction Z-score,[7]; [11],-0.701 ± 0.52
same,promoter activity interaction Z-score,[7]; [12],-0.18 ± 0.28
same,promoter activity interaction Z-score,[7]; [13],0.28 ± 0.4
same,promoter activity interaction Z-score,[7]; [14],-0.738 ± 0.76
same,promoter activity interaction Z-score,[7]; [15],-0.512 ± 0.23
same,promoter activity interaction Z-score,[7]; [16],-0.157 ± 0.39
same,promoter activity interaction Z-score,[7]; [17],0.0619 ± 0.15
same,promoter activity interaction Z-score,[7]; [18],-0.0757 ± 0.051
same,promoter activity interaction Z-score,[7]; [19],-0.611 ± 1.3
same,promoter activity interaction Z-score,[7]; [20],-0.913 ± 0.14
same,promoter activity interaction Z-score,[7]; [21],0.586 ± 1.1
same,promoter activity interaction Z-score,[7]; [22],-0.0963 ± 1.2
same,promoter activity interaction Z-score,[7]; [23],0.127 ± 0.016

# Source: the supplement of paper PMC12282887
